Compounds with a hit are over-represented: about 11% of the library has one in this group of screens.
HPGD inh: inhibitors of human 15-hydroxyprostaglandin dehydrogenase (HPGD) | P15428 | purified HPGD, NADH fluorescence kinetic, PGE2 substrate | Potency, µM, actives largely listed as inhibitors | 4.3% of 150,000 active | AID 894; active means well fitted inhibition curve with a large enough effect, not every such curve was filed as active; inconclusive means small, poorly fitted or top-dose-only effect, or another doubt; inactive means no such curve, though single readings can be large or run the other way
Target sequence (P15428 whole entry, looked up): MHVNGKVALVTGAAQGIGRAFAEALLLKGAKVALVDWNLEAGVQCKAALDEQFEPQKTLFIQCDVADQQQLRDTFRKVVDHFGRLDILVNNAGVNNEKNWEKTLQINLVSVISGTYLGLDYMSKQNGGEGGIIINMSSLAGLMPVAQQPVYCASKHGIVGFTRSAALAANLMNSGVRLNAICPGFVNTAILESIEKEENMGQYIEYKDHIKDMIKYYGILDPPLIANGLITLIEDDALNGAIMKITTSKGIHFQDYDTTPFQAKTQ
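NADH formation kinetics: reaction with 30 uM PGE2 and 1 mM NAD+ (final), 20 nM enzyme, Tris-HCl pH 8 with Tween 20, after 15 min compound preincubation at room temperature. Fluorescence change, last versus first of five reads.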
IMPase Li inh: IMPase inhibition in cells with lithium potentiation. AID 1457. 0.35% of 210,000 active. Potency, µM (top dose mostly 59.4 µM), hits mostly inhibitors. CHO-M1 cells, IP1 TR-FRET (IP-One), carbachol + lithium;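 further: IP1 builds up when IMPase is blocked and the TR-FRET signal falls; nearly all actives have a fitted effect of over 50% in size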
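CHO cells stably expressing M1 receptor (2000/well, cultured 16–30 h) treated 30 min at 37C with compound plus low lithium. Cytosolic IP1 by TR-FRET (665/620 ratio and 620 channel) after 10 min lysis; AC50 by Hill fit.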
IMPase cell inh: membrane-permeable compound that blocks inositol monophosphatase; P97697; CHO-M1 cells, IP1 accumulation, HTRF TR-FRET ratio; 120,000 tested, under 10 active; inhibition (IP1 accumulation), % at 46.1 µM; AID 901; active means well fitted curve in the direction sought with a large enough effect in the signal ratio, not every such curve was filed as active; inconclusive means small, poorly fitted or top-dose-only effect, or a change in a side signal; inactive means no such curve, though single readings can be large or run the other way; the % refers to the signal ratio;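 further: cells stimulated with carbachol in lithium chloride buffer; higher means more IMPase inhibition seen as more IP1 and lower FRET ratio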
Target sequence (P97697 whole entry, looked up): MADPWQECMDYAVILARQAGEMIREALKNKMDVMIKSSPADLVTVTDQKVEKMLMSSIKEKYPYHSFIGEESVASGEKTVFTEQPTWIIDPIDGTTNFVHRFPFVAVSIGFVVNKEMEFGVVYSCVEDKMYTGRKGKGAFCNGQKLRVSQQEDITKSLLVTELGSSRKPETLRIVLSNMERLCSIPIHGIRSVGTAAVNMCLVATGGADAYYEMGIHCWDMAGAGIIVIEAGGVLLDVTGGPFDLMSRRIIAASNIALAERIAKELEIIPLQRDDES
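Elevated IP1 in lysates lowers TR-FRET signal (665/620 ratio and 620 channel reported). Cells were CHO-M1, given carbachol (50 uM as added) plus 50mM LiCl, pH 7.4, 30 min, 37C; compounds titrated up to 46 uM; AC50 by Hill equation.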
NPSR antag: neuropeptide S receptor (human) antagonism, cAMP | Q6W5P4 | CHO-NPSR cells, cAMP TR-FRET, antagonist mode | Potency, µM (titrated, usually from 38.3 µM), hits mostly inhibitors | 1% of 220,000 active | AID 1461; further: nearly all actives have a fitted effect of over 50% in size
PNC assembly inh: blocks assembly of the perinucleolar compartment; PC3M PTB-GFP, PNC prevalence imaging, 16 h; stronger effect = lower value; activity change (PNC), negative = inhibition, % at 10 µM; 3.1% of 140,000 active; AID 2417;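 active means readout at or below -70, meaning at least 70% loss of cells showing the perinucleolar compartment, a nuclear body marking cancer cells; inconclusive means readout between -30 and a set limit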
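PC3M cells stably expressing PTB-GFP, 750–1000 cells/well, treated 16 h at 37 °C with compound (23 nl of library stock), in duplicate. After paraformaldehyde fixation and Hoechst stain, imaged at 20x; PNC prevalence scored by image analysis.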
ALDH1A1 block: inhibitors of human aldehyde dehydrogenase 1A1 | P00352 | Potency, µM (highest dose often 75.3 µM), usual class: inhibitors | 7.3% of 220,000 active | Purified ALDH1A1, NADH fluorescence, propionaldehyde substrate; active means well fitted inhibition curve with a large enough effect, not every such curve was filed as active; inconclusive means small, poorly fitted or top-dose-only effect, or another doubt; inactive means no such curve, though single readings can be large or run the other way
Of the large screens only hits and unclear results are named; the others gave an inactive call; ! = repeats disagree. Unless noted, the call rests on the fitted dose curve; in most records, active means well fitted curve in the direction sought with a large enough effect; inconclusive means small, poorly fitted or top-dose-only effect, or another doubt; inactive means no such curve, though single readings can be large; an effect the other way counts as inactive or inconclusive.

COc1ccc(CSc2nncn2N)cc1[N+](=O)[O-]	PNC assembly inh -89, ALDH1A1 block inconclusive (no result: IMPase cell inh)
c1ccc(Cc2nnc3sc(-c4cccnc4)nn23)cc1	HPGD inh 14µM, PNC assembly inh inconclusive, ALDH1A1 block 11µM
COc1ccc(N/C=C2\C(=O)CCc3c2oc2cc(Cl)c(O)c(Cl)c32)cc1	none (no result: HPGD inh, IMPase Li inh, IMPase cell inh, PNC assembly inh)
CCOc1ccc(C2C(C(=O)c3ccco3)=C(O)C(=O)N2CCN(C)C)cc1 (configuration not stated)	none
CC(=O)Nc1nc(-c2ccccc2)c(-c2ccccc2)o1	ALDH1A1 block inconclusive (no result: IMPase cell inh)
Cc1ccc(NC(=S)NCc2ccccc2)cc1[N+](=O)[O-]	HPGD inh 12.6µM
COc1ccc2c(c1)c1nnc(SCC(=O)N3CCCCC3C)nc1n2C (configuration not stated)	HPGD inh 16µM, ALDH1A1 block inconclusive
O=C(Nc1ccc2c(c1)OCCO2)C1CCN(S(=O)(=O)c2cccc3nsnc23)CC1	PNC assembly inh -81, ALDH1A1 block inconclusive
Cc1ccc2oc3c(c(=O)c2c1)C(c1ccccc1F)N(CCCN1CCOCC1)C3=O (configuration not stated)	none (no result: HPGD inh, IMPase Li inh, NPSR antag, PNC assembly inh, ALDH1A1 block)
NNC(=O)c1oc2ccccc2c1-n1cccc1	ALDH1A1 block 2.2µM (no result: HPGD inh, IMPase cell inh, PNC assembly inh)
CCOc1ccc(NC(=O)Cn2c(=O)oc3ccccc32)cc1	HPGD inh 10µM
CCCn1c(N)c(NCCN2CCOCC2)c(=O)n(CC(=O)NCc2ccccc2)c1=O	none (no result: HPGD inh, IMPase cell inh, PNC assembly inh)
COc1ccc(OC)c(NC(=O)CSc2ncnc3c2cnn3-c2ccccc2Cl)c1	PNC assembly inh inconclusive, ALDH1A1 block 16µM
Cc1cc(C(=O)CN2C(=O)NC3(CCCCC3)C2=O)c(C)n1Cc1ccc2c(c1)OCO2	none
CN(C)c1ncc2nc(CCc3ccccc3)c(=O)n(CCc3ccccc3)c2n1	ALDH1A1 block inconclusive (no result: HPGD inh, IMPase cell inh, NPSR antag, PNC assembly inh)
C=CCn1c(SCC(N)=O)nc2nc3c(cc2c1=O)COC(C)(C)C3	none (no result: HPGD inh, IMPase Li inh, IMPase cell inh, PNC assembly inh, ALDH1A1 block)
CC#CCN1c2ccccc2[C@]23C[C@@H](C(=O)OC)N(C(=O)C4CCC4)C2=NC(C(=O)OC)=C(C(=O)OC)[C@H]13	none (no result: IMPase cell inh, PNC assembly inh)
COc1ccc(OC)c(C(=O)CSc2nc3cccnc3n2C)c1	ALDH1A1 block 22µM
O=C1c2ccccc2C(Nc2ccc(S(=O)(=O)N3CCOCC3)cc2)N1Cc1ccco1 (configuration not stated)	PNC assembly inh inconclusive
CSc1nc2nc3c(cn2n1)C(=O)CC(c1ccccc1)C3 (configuration not stated)	ALDH1A1 block inconclusive
COCCNC(=O)/C(C#N)=C/c1ccc(SC)cc1	none (no result: HPGD inh, IMPase cell inh, PNC assembly inh)
O=C1C=CC(=O)N1N(c1ccccc1)c1ccccc1	HPGD inh 1.4µM, ALDH1A1 block 3.5µM (no result: IMPase cell inh)
O=C(NCc1ccccc1)c1cccc(F)c1F	none (no result: HPGD inh, IMPase cell inh, PNC assembly inh)
O=C(c1ccc(CN2CCOCC2)cc1)N1CCC(Cc2ccccc2)CC1	none
C[C@@H]1CN(CCCn2c3ccccc3c3ccccc32)C[C@H](C)N1	ALDH1A1 block inconclusive (no result: PNC assembly inh)
Fc1ccc(N2CCN(Cc3cn[nH]c3-c3ccccc3)CC2)cc1	ALDH1A1 block 14µM (no result: HPGD inh, IMPase Li inh, IMPase cell inh, PNC assembly inh)
COc1ccc(CN(CCC(c2ccccc2)c2ccco2)C(=O)c2ccco2)cc1 (configuration not stated)	HPGD inh 28µM, ALDH1A1 block 7.9µM
COCCCNC(=S)N/N=C/c1ccccc1O	ALDH1A1 block inconclusive (no result: HPGD inh, IMPase Li inh, IMPase cell inh, PNC assembly inh)
Cc1ccc(NC(=S)NNc2ncc(C(F)(F)F)cc2Cl)cc1	PNC assembly inh inconclusive, ALDH1A1 block 10µM
COc1ccc(S(=O)(=O)NCCSCc2ccccc2C)cc1Br	HPGD inh 28.2µM, ALDH1A1 block 25.1µM
CCN(CCN(C)C)C(=O)c1ccc2c(c1NCCO)C(=O)c1ccccc1C2=O	ALDH1A1 block 14µM (no result: HPGD inh, IMPase cell inh, PNC assembly inh)
O=C(NC(NNc1ccc([N+](=O)[O-])cc1)(C(F)(F)F)C(F)(F)F)c1ccccc1Cl	HPGD inh 14µM, ALDH1A1 block 14µM
CC(=O)N1CCc2ccc(C(=O)CN3CCN(c4cccc(C)c4C)CC3)cc21	ALDH1A1 block 8.91µM
COc1ccc(C(c2c(C)[nH]n(-c3ccccc3)c2=O)c2c(C)[nH]n(-c3ccccc3)c2=O)cc1OC	HPGD inh inconclusive, PNC assembly inh inconclusive, ALDH1A1 block 8.9µM
Cc1ccc(N2C(N)=C(C#N)C(c3cc(CN4CCOCC4)cs3)C3=C2CC(C)(C)CC3=O)cc1 (configuration not stated)	ALDH1A1 block inconclusive (no result: HPGD inh, IMPase cell inh, PNC assembly inh)
CCOc1ccc(C(=O)N(c2ccccn2)C2CCCCC2)cc1	none (no result: HPGD inh, IMPase cell inh, PNC assembly inh)
N#CCc1ccccc1[N+](=O)[O-]	HPGD inh 8.9µM, ALDH1A1 block 25µM (no result: IMPase cell inh, NPSR antag, PNC assembly inh)
CCCC(C)NC(=O)c1ccccc1SC (configuration not stated)	none (no result: HPGD inh, IMPase cell inh, PNC assembly inh)
Cn1c(Cn2c(=O)sc3ccccc32)nnc1SCC(=O)N1CCCC1	none
CSc1ncccc1C(=O)NCCc1ccccc1	none (no result: HPGD inh, IMPase cell inh, PNC assembly inh)
CCN(CC)c1ccc(C(=S)NC2CCCCC2)cc1	ALDH1A1 block 7.9µM (no result: HPGD inh, IMPase cell inh, PNC assembly inh)
CCC(=O)Nc1ccc(Oc2ccc3c(c2)C(=O)NC3=O)cc1	HPGD inh 16µM
COC(=O)c1c(NC(=O)COC(=O)Cn2cnc3ccccc32)sc2c1CCCC2	ALDH1A1 block 14.1µM
CCc1nnc(NC(=O)c2c(O)c3cccc4c3n(c2=O)CC4)s1	IMPase Li inh inconclusive
Cc1c(C(=O)OCC(=O)NCCN2C(=O)CSC2=O)oc2c1ccc1ccccc12	HPGD inh inconclusive, PNC assembly inh inconclusive, ALDH1A1 block inconclusive (no result: IMPase cell inh)

Source: PubChem (National Center for Advancing Translational Sciences (NCATS))
